# In PubChem BioAssay (EPA / NIEHS):
# Activity calls are given as the source filed them. How the source made its calls: active means hit-call score of the fitted dose curve at least 0.9, where 1 is the maximum; inactive means score below 0.9.
# Read-out: Collagen I, COL1A1 (gene 1277)
# Assay: BSK_MyoF_CollagenI: BioMAP Diversity Plus: MyoF Assay for Collagen I Biomarker Activity (AID 2284238)
# Settings: primary human lung fibroblasts
# Procedure: BSK_MyoF is a cell-based, multiplexed-readout assay that uses lung fibroblasts, […], with measurements taken at 24 hours after chemical dosing in a microplate: 96-well plate.BSK_MyoF_CollagenI is an assay component measured in the BSK_MyoF assay. It measures Collagen I antibody related to regulation of gene expression using ELISA technology.Data from the assay component BSK_MyoF_CollagenI was analyzed at the endpoint, BSK_MyoF_CollagenI, in the positive analysis fitting direction relative to DMSO as the negative control and baseline of activity. Using a type of binding reporter, gain or loss-of-signal activity can be used to understand protein changes. To generalize the intended target to other relatable targets, this assay endpoint is annotated to the 'cell adhesion molecules' intended target family, where the subfamily is 'collagen'.
# The levels of cell surface (or secreted, indicated by the prefix "s") biomarker endpoints were measured by ELISA. Overt cytotoxicity to cells in confluent adherent cultures (all systems other than the BT system) was assessed by measuring total protein levels using sulforhodamine B (SRB) staining in parallel cultures at the time of biomarker measurements, indicated as SRB endpoints. For proliferation assays for adherent cell types, individual cell types are cultured at sub-confluence and relative cell numbers quantified by SRB staining at time points optimized for each system (48 h: 3C and CASM3C systems; 72 h: BT and HDF3CGF systems; 96 h: SAg system). SRB was performed by staining cells with 0.1% SRB after fixation with 10% TCA and reading wells at 560 nm.Viability and proliferation of PBMC (T cells) was quantified by Alamar Blue reduction for the SAg and BT systems. For PBMC viability (referred to as PBMC Cytotoxicity within the assay endpoint names), cells were plated (75,000/well in a 96-well plate) and then chemical samples added for 1 h before addition of activators, SEB and TSST-1 (20 ng/mL final concentration each). Cells were incubated for 90 h. Then, Alamar Blue (20 uL/well) (Invitrogen, Cat DAL1100) was added for 6 h, and the plates were read with a fluorescence microplate reader at 546/580 nm (excitation/emission). For PBMC proliferation, cells were plated and activated as above but incubated for only 16 h prior to addition of Alamar Blue. Plates were read after 6 h.
Structure (SMILES),outcome,AC50
COc1cc(Cl)c(OC)cc1N,inactive,–
CC(C=O)Cc1ccc(C(C)(C)C)cc1 (stereo not drawn),inactive,–
CS(=O)(=O)c1ccc(C2=C(c3ccccc3)C(=O)OC2)cc1,inactive,–
c1ccc(CCc2ccccc2)cc1,–,31.9 µM (active)
C[C@@H]1CCN(C(=O)[C@H](CCCN=C(N)N)NS(=O)(=O)c2cccc3c2NC[C@H](C)C3)[C@@H](C(=O)O)C1,inactive,–
C=C(C)C(=O)OCCOCCOCCOC(=O)C(=C)C,inactive,–
CC(=O)c1c(C)c([N+](=O)[O-])c(C(C)(C)C)c([N+](=O)[O-])c1C,inactive,–
Clc1cc(Cl)c(-c2c(Cl)c(Cl)cc(Cl)c2Cl)cc1Cl,–,2.99 µM (active)
c1ccc(Oc2ccccc2)cc1,inactive,–
c1ccc2cc(Nc3ccc(Nc4ccc5ccccc5c4)cc3)ccc2c1,inactive,–
COc1ccc(CCN2CCC(Nc3nc4ccccc4n3Cc3ccc(F)cc3)CC2)cc1,–,8.62 µM (active)
C=C(C)C(=O)OCC(CC)(COC(=O)C(=C)C)COC(=O)C(=C)C,–,10.2 µM (active)
Cc1cc(CCC(=O)OCCOCCOCCOC(=O)CCc2cc(C)c(O)c(C(C)(C)C)c2)cc(C(C)(C)C)c1O,inactive,–
CN(C)C(=O)Nc1ccc(Oc2ccc(Cl)cc2)cc1,inactive,–
C=C(C)[C@H]1CC=C(C)C(=O)C1,inactive,–
CCCCN(CCCC)C(=O)N(CCCC)CCCC,–,9.53 µM (active)
CC(=O)Nc1ccc(C(=O)CCl)cc1,–,29.5 µM (active)
CC1(C)C2=CCCC(C)(C)[C@]23CC[C@H]1C3,–,30.4 µM (active)
CSCCC=O,inactive,–

Structure (SMILES),outcome,AC50
CCCCCC(C=O)=Cc1ccccc1,inactive,–
CCCCOC(=O)CCCCCCCC(=O)OCCCC,inactive,–
C=C(C)C(=O)OCCOCCOCCOCCOC(=O)C(=C)C,inactive,–
CN(c1nccc(=O)[nH]1)C1CCN(c2nc3ccccc3n2Cc2ccc(F)cc2)CC1,inactive,–
IC(I)I,inactive,–
CC=Cc1ccc(OCC)c(O)c1,inactive,–
CCC(C)c1cc([N+](=O)[O-])cc([N+](=O)[O-])c1OC(=O)OC(C)C (stereo not drawn),–,2.66 µM (active)
Oc1c(Cl)cc(Cl)c(Cl)c1Cc1c(O)c(Cl)cc(Cl)c1Cl,–,0.215 µM (active)
CC(C)(N=C=O)c1cccc(C(C)(C)N=C=O)c1,inactive,–
O=C1OC2(c3ccccc31)c1ccc(O)c(Br)c1Oc1c2ccc(O)c1Br,inactive,–
O=C1OC[C@H](Cc2cccc(O)c2)[C@H]1Cc1cccc(O)c1,inactive,–
CN(C)C(=S)SC(=S)N(C)C,inactive,–
CC(C)(C)CC(C)(C)c1ccc(OCCOCC[N+](C)(C)Cc2ccccc2)cc1,–,5 µM (active)
CC(=O)C1(C)CC2=C(CCCC2(C)C)CC1C (stereo not drawn),–,24.7 µM (active)
COc1ccc(OC)c(N=Nc2c(O)ccc3ccccc23)c1,inactive,–
O=C1c2ccccc2C(=O)c2c(O)ccc(O)c21,inactive,–
CCCCCCCCCCCCCCCC(=O)OC/C=C(C)/C=C/C=C(C)/C=C/C1=C(C)CCCC1(C)C,inactive,–
C1=CC2C3C=CC(C3)C2C1 (stereo not drawn),inactive,–
CCN(CC)C(=O)N(CC)CC,inactive,–
